Assay results: publication PMC7862700, “An all-to-all approach to the identification of sequence-specific readers for epigenetic DNA modifications on cytosine”

How the values were obtained:
Test in all cases: DAPPL (digital affinity profiling via proximity ligation, sequencing); 10 mM Tris-HCl pH 7.5, 50 mM NaCl, 1 mM DTT, 4% glycerol, room temperature, 30 min; GST-TFs on glutathione beads, 16-mer random dsDNA library, 0.1% formaldehyde crosslink after washing; high values mean tight binding
Settings in all cases: protein: recombinant; tags: N-terminal GST; dsDNA, one strand shown
ERF = target: T1, ERF (Homo sapiens, UniProt P50548 1-548)
T1 sequence: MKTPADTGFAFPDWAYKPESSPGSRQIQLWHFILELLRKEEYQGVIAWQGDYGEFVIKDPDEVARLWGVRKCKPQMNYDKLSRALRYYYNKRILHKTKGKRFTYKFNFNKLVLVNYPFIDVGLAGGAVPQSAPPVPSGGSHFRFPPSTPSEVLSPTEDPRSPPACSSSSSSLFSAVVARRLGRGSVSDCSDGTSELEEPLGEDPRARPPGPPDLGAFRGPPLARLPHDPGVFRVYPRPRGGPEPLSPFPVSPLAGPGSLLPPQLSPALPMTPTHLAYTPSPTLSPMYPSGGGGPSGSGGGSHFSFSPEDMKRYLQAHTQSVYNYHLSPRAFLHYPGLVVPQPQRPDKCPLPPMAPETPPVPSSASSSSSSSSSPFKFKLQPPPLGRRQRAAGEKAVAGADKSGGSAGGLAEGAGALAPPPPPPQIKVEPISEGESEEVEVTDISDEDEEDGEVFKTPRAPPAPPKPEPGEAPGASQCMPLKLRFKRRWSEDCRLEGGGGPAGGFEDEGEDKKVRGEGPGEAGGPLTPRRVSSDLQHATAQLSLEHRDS
Method in brief: (§1)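 Sequencing on an Illumina NextSeq500 followed washing, crosslinking with 0.1% formaldehyde, proximity ligation (BsaI/T4 ligase, 1 h, 37 °C) and PCR amplification of pools that had been incubated for 30 min at room temperature with 200 nmole of a random double-stranded 16-mer DNA library in Tris/NaCl/DTT/glycerol buffer. Each pool held DNA-barcoded human transcription factors, expressed in yeast as GST fusions and captured on glutathione beads, plus a tag-only sample. Binding signal is a hexamer's read frequency for a factor divided by its frequency in the tag-only sample.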

ETV3L = target: T2, ETV3L (Homo sapiens, UniProt Q6ZN32 1-361)
T2 sequence: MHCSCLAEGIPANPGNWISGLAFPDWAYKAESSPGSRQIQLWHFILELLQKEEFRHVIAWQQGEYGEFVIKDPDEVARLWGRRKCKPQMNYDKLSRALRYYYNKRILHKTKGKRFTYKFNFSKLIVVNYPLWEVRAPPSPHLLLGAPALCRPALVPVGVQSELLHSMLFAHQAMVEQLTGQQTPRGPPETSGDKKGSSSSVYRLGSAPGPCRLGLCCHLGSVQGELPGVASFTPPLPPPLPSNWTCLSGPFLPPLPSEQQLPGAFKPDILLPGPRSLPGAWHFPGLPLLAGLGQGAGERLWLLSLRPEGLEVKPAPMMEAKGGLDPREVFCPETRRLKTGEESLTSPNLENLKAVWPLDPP
Method in brief: as §1

ETS2 = target: T3, ETS2 (Homo sapiens, UniProt P15036 1-469)
T3 sequence: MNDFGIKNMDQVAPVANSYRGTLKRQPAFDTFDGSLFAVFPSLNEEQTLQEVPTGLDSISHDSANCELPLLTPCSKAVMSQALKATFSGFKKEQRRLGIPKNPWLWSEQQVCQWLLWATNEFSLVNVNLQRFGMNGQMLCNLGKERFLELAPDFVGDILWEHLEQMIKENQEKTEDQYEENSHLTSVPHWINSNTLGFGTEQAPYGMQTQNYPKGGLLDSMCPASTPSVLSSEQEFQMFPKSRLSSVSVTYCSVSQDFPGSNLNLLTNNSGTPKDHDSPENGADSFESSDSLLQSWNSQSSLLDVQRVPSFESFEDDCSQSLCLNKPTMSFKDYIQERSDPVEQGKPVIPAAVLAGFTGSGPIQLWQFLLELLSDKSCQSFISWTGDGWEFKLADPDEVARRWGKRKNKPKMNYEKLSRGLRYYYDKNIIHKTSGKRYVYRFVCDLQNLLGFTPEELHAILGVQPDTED
Method in brief: as §1

SPDEF = target: T4, SPDEF (Homo sapiens, UniProt O95238 1-335)
T4 sequence: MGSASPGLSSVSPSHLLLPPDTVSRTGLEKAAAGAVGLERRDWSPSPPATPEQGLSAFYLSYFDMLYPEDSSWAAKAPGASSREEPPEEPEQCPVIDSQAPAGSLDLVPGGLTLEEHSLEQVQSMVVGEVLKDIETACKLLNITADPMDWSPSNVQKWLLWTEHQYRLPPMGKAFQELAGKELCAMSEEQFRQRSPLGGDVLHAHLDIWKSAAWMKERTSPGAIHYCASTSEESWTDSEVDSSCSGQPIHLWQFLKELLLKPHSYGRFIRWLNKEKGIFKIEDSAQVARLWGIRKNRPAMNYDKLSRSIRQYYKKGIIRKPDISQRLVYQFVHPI
Method in brief: as §1

ETV7 = target: T5, ETV7 (Homo sapiens, UniProt Q9Y603 1-341)
T5 sequence: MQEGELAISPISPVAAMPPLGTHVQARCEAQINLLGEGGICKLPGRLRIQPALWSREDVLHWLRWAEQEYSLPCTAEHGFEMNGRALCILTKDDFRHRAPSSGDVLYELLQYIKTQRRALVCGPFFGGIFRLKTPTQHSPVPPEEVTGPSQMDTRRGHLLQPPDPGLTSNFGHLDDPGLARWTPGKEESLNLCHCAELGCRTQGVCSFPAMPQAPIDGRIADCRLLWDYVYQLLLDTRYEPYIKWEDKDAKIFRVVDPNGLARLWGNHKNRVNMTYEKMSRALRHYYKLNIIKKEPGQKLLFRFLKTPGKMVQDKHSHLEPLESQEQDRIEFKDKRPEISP
Method in brief: as §1

ELF5 = target: T6, ELF5 (Homo sapiens, UniProt Q9UKW6-2 1-255)
T6 sequence: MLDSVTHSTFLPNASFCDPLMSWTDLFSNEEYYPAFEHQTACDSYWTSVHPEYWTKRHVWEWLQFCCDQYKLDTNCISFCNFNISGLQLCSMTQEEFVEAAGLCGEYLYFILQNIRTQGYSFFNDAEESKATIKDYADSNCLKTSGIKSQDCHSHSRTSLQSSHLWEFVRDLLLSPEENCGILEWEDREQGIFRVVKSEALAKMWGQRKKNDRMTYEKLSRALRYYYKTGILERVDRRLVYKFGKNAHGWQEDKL
Method in brief: as §1

ETV3 = target: T7, ETV3 (Homo sapiens, UniProt P41162-2 1-143)
T7 sequence: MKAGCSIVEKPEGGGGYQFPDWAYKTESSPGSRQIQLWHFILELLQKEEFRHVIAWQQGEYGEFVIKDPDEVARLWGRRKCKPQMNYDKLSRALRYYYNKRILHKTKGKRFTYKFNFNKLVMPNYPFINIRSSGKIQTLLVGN
Method in brief: as §1

ETV6 = ETV6 (Homo sapiens, UniProt P41212 1-452)
Method in brief: as §1

Chain of ETV6 (P41212 whole entry): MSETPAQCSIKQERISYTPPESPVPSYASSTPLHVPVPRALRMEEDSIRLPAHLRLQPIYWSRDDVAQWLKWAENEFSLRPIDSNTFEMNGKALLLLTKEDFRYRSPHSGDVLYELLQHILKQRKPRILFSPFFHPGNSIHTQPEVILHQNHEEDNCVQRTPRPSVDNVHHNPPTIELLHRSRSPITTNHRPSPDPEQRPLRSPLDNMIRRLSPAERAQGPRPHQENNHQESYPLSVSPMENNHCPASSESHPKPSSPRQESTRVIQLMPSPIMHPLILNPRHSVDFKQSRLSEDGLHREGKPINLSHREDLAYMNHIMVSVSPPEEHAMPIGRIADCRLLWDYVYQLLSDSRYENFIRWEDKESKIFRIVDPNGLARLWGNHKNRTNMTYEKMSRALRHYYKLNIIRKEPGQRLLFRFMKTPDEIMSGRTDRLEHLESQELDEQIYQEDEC

Sequence	binding signal (ERF)	binding signal (ETV3L)	binding signal (ETS2)	binding signal (SPDEF)	binding signal (ETV7)	binding signal (ELF5)	binding signal (ETV3)	binding signal (ETV6)
GCTCCA	1.26 fold enrichment (6-mer frequency, TF over GST control)	1.26 fold enrichment (6-mer frequency, TF over GST control)	1.21 fold enrichment (6-mer frequency, TF over GST control)	1.19 fold enrichment (6-mer frequency, TF over GST control)	1.19 fold enrichment (6-mer frequency, TF over GST control)	1.09 fold enrichment (6-mer frequency, TF over GST control)	1.14 fold enrichment (6-mer frequency, TF over GST control)	1.1 fold enrichment (6-mer frequency, TF over GST control)
GTAAAA	1.13 fold enrichment (6-mer frequency, TF over GST control)	1.14 fold enrichment (6-mer frequency, TF over GST control)	1.13 fold enrichment (6-mer frequency, TF over GST control)	1.09 fold enrichment (6-mer frequency, TF over GST control)	1.18 fold enrichment (6-mer frequency, TF over GST control)	1.18 fold enrichment (6-mer frequency, TF over GST control)	1.16 fold enrichment (6-mer frequency, TF over GST control)	1.14 fold enrichment (6-mer frequency, TF over GST control)
GATCTC	1.22 fold enrichment (6-mer frequency, TF over GST control)	1.25 fold enrichment (6-mer frequency, TF over GST control)	1.31 fold enrichment (6-mer frequency, TF over GST control)	1.42 fold enrichment (6-mer frequency, TF over GST control)	1.29 fold enrichment (6-mer frequency, TF over GST control)	1.21 fold enrichment (6-mer frequency, TF over GST control)	1.29 fold enrichment (6-mer frequency, TF over GST control)	1.15 fold enrichment (6-mer frequency, TF over GST control)
TCTTGT	1.68 fold enrichment (6-mer frequency, TF over GST control)	1.61 fold enrichment (6-mer frequency, TF over GST control)	1.47 fold enrichment (6-mer frequency, TF over GST control)	1.57 fold enrichment (6-mer frequency, TF over GST control)	1.57 fold enrichment (6-mer frequency, TF over GST control)	1.42 fold enrichment (6-mer frequency, TF over GST control)	1.5 fold enrichment (6-mer frequency, TF over GST control)	1.48 fold enrichment (6-mer frequency, TF over GST control)
TCTCTC	1.31 fold enrichment (6-mer frequency, TF over GST control)	1.38 fold enrichment (6-mer frequency, TF over GST control)	1.2 fold enrichment (6-mer frequency, TF over GST control)	1.28 fold enrichment (6-mer frequency, TF over GST control)	1.11 fold enrichment (6-mer frequency, TF over GST control)	1.24 fold enrichment (6-mer frequency, TF over GST control)	1.37 fold enrichment (6-mer frequency, TF over GST control)	1.27 fold enrichment (6-mer frequency, TF over GST control)
TTGGTA	1.21 fold enrichment (6-mer frequency, TF over GST control)	1.32 fold enrichment (6-mer frequency, TF over GST control)	1.23 fold enrichment (6-mer frequency, TF over GST control)	1.23 fold enrichment (6-mer frequency, TF over GST control)	1.23 fold enrichment (6-mer frequency, TF over GST control)	1.17 fold enrichment (6-mer frequency, TF over GST control)	1.18 fold enrichment (6-mer frequency, TF over GST control)	1.19 fold enrichment (6-mer frequency, TF over GST control)
AAACTA	1.29 fold enrichment (6-mer frequency, TF over GST control)	1.27 fold enrichment (6-mer frequency, TF over GST control)	1.35 fold enrichment (6-mer frequency, TF over GST control)	1.29 fold enrichment (6-mer frequency, TF over GST control)	1.31 fold enrichment (6-mer frequency, TF over GST control)	1.32 fold enrichment (6-mer frequency, TF over GST control)	1.24 fold enrichment (6-mer frequency, TF over GST control)	1.25 fold enrichment (6-mer frequency, TF over GST control)
TATCAT	1.14 fold enrichment (6-mer frequency, TF over GST control)	1.21 fold enrichment (6-mer frequency, TF over GST control)	1.13 fold enrichment (6-mer frequency, TF over GST control)	1.09 fold enrichment (6-mer frequency, TF over GST control)	1.1 fold enrichment (6-mer frequency, TF over GST control)	1.15 fold enrichment (6-mer frequency, TF over GST control)	1.21 fold enrichment (6-mer frequency, TF over GST control)	1.05 fold enrichment (6-mer frequency, TF over GST control)
